Consider 65 compounds from publication PMC4552634, “A New Set of Chemical Starting Points with Plasmodium falciparum Transmission-Blocking Potential for Antimalarial Drug Discovery” (PLoS ONE, 2015).

Hit rate of the full screen: of about 13,000 compounds, about 3,200 (25%) showed an effect of 50% or more. The list shows a part of the results. Square brackets hold non-standard residues; d marks the D form. Peptide text beside a SMILES is read from it. * marks the point of attachment. Butanoyl(4-(4-HOPh)) = O=C(CCCc1ccc(O)cc1)*

The subject of the assay is P. falciparum stage V gametocytes. The arrangement: BacTiter-Glo ATP luminescence viability of purified stage V gametocytes in 384-well plates, per cent inhibition versus DMSO. Conditions: 48 h, 5 µM; inhibitor.
As usually defined, the % Inhibition is the relative decrease from the control value, in per cent. Take `COc1cc2nc(NCCn3ccnc3C)nc(NCCc3ccccc3)c2cc1OC` [TCMDC-135471]: the “% Inhibition” value is 66.44%.

For `CC(=O)Nc1cccc(C(=O)Nc2cccc(-c3cccc(-c4nc5ccc(F)cc5[nH]4)c3)c2)c1` [TCMDC-132137], the “% Inhibition” value is recorded as 91.99%.

Regarding `Cc1cccc2nc(-c3ccc(-c4cccc(CN5CCC(CO)CC5)c4)s3)[nH]c12.O=C(O)C(F)(F)F` [TCMDC-133122], the “% Inhibition” value stood at 24.91%.

On to `C[C@@H](COc1ccccc1)NCC(O)c1ccc([N+](=O)[O-])c(OCc2ccccc2)c1` (some centres unmarked) [TCMDC-132032], for which the “% Inhibition” value was determined as 7.287%.

As for `O=C(Nc1nccs1)c1cc(-c2cccnc2)nc2ccc(Br)cc12` [TCMDC-125215], the “% Inhibition” value is reported as -12.6%.

Turning to `CC(=O)Nc1ccc2[nH]cc(C3CCN(CC4CCC(NC(=O)/C=C/c5ccccc5Cl)CC4)CC3)c2n1` (stereo not drawn) [TCMDC-140111], the “% Inhibition” value was 60.6%.

Turning to `CCN(CCCN1CCCCC1)c1cc(C)nc(Nc2ccc(Cl)c(C(F)(F)F)c2)n1` [TCMDC-132439], the “% Inhibition” value is listed as 56.88%.

Take `CCCCCN1CCCC(CNS(=O)(=O)c2cccc(C(=O)Nc3ccc(C(F)(F)F)cc3)c2)C1` (centres unmarked) [TCMDC-133672]: the “% Inhibition” value was determined as -63.4%.

As to `COc1cc2nc(N3CCC(CNC(=O)/C=C/c4ccccc4F)CC3)nc(N)c2cc1OC.Cl` [TCMDC-138163], the “% Inhibition” value was 35.62%.

In the case of `CCCCn1c(=N)c(C(=O)NCc2cccnc2)cc2c(=O)n3cccc(C)c3nc21` [TCMDC-124382], the “% Inhibition” value was 12.6%.

Regarding `O=C(/C=C/c1ccc(Cl)c(Cl)c1)N1CCC(CN2CCC(Cc3cc4ccccc4[nH]3)CC2)CC1` [TCMDC-140231], the “% Inhibition” value is recorded as 13.2%.

On to `COc1ccc2nc(C)cc(NC3Cc4ccccc4C3)c2c1.Cl` [TCMDC-138978], for which the “% Inhibition” value is listed as 40.25%.

As for `Cc1cccc2[nH]c(-c3cccc(-c4cccc(NC(=O)c5cn(C)c(=O)n5C)c4)c3)nc12` [TCMDC-137137], the “% Inhibition” value turned out to be -10.73%.

`O=C(NCC(=O)N1CCC[C@H]1C(=O)O)[C@@H](Cc1ccccc1)NC(=O)[C@@H]1CCCN1C(=O)CCCc1ccc(O)cc1` [TCMDC-141970] ({Butanoyl(4-(4-HOPh))}-P[dF]GP-OH): the “% Inhibition” value is -16.67%.

As to `CN(Cc1cccc(C#N)c1)C1CCN(c2cc(NC(=O)c3ccc(F)cc3)ccn2)CC1` [TCMDC-134974], the “% Inhibition” value is reported as -6.144%.

As for `Cc1ccc(N2C(N)=NC(N)=NC2(C)C)cc1` [TCMDC-131578], the “% Inhibition” value is 18.97%.

On to `CCc1cccc(OCC2CCCN(c3ccc(C(=O)NC4CC4)cn3)C2)c1` (centres unmarked) [TCMDC-134039], for which the “% Inhibition” value worked out at 7.857%.

With `COc1ccc(-c2nc(NC(=O)CSc3ccc([N+](=O)[O-])cc3)sc2C)cc1` [TCMDC-124323], the “% Inhibition” value was 91.56%.

Consider `COc1cc2nc(N3CC(C)N(C(=O)Cc4ccc(-c5ccccc5)cc4)C(C)C3)nc(N)c2cc1OC` (centres unmarked) [TCMDC-138153], for which the “% Inhibition” value is 71.85%.

As to `Cn1nccc1C(=O)NCCNCc1cccc(-c2cccc(-c3nc4cc(F)ccc4[nH]3)c2)c1.O=C(O)C(F)(F)F` [TCMDC-133020], the “% Inhibition” value was -34.05%.

With `O=C(NCCCCCN1CCC(c2c[nH]c3ccccc23)CC1)Nc1cccc(I)c1` [TCMDC-139201], the “% Inhibition” value is listed as 57.32%.

For the compound `CCN(CC)CCCN(C(=O)Nc1cc(F)cc(F)c1)c1nc(-c2ccc(F)cc2)cs1` [TCMDC-136665], the “% Inhibition” value stood at -54.99%.

Consider `O=S(=O)(Nc1cc2c(cc1OCCCN1CCCCC1)CCNCC2)c1ccc(-c2ccc(Cl)cc2)cc1` [TCMDC-141753], for which the “% Inhibition” value came out at 106.2%.

Take `CC(=O)Nc1ncc(C(=O)Nc2cccc(-c3ccc(-c4nc5ccccc5[nH]4)cc3)c2)s1` [TCMDC-136917]: the “% Inhibition” value is recorded as 7.51%.

With `CC(=O)Nc1cccc(-c2cnc(N)c3cc(-c4ccc5c(c4)OCO5)ccc23)c1` [TCMDC-134504], the “% Inhibition” value was 30.5%.

Consider `COc1ccc2nccc([C@@H](O)CN3CCC(NC(=O)c4ccc(OC)c(N)c4)CC3)c2c1` [TCMDC-140772], for which the “% Inhibition” value stood at 8.441%.

Take `Cc1cccc2[nH]c(=O)c([N+](=O)[O-])c(O)c12` [TCMDC-131384]: the “% Inhibition” value was -28.29%.

As to `c1ccc2nc(NCCCCCCCCNc3ccc4ccccc4n3)ccc2c1` [TCMDC-137745], the “% Inhibition” value is listed as 26.97%.

With `COc1ccc(Nc2ncc(OC)c(Nc3ccccc3C(N)=O)n2)cc1N1CCN(C)CC1` [TCMDC-134149], the “% Inhibition” value is on record as 9.949%.

Take `O=C(NC1CCC(CCN2CCc3ccc(-c4cnccn4)cc3CC2)CC1)c1cccc(-n2cccn2)c1` (centres unmarked) [TCMDC-140329]: the “% Inhibition” value is reported as 67.17%.

Consider `CC1(C)N=C(N)N=C(N)N1OCCCNC(=O)c1ccc([N+](=O)[O-])cc1` [TCMDC-131666], for which the “% Inhibition” value is 6.997%.

On to `Cn1c(=N)cc(-c2cccc(I)c2)c2c(=O)[nH]c(N)nc21` [TCMDC-137835], for which the “% Inhibition” value is reported as 7.838%.

Take `O=C(Nc1ccc(OC2CCN(Cc3ccccc3)CC2)c(Cl)c1)c1cccs1` [TCMDC-133990]: the “% Inhibition” value is on record as 24.3%.

In the case of `CC(C)CCNC(=N)Nc1ccc(OCCCOc2ccc(NC(=N)NCCC(C)C)cc2)cc1` [TCMDC-137615], the “% Inhibition” value is on record as 100.2%.

Take `CCCc1cc(Cc2cnc(N)nc2N)c2cccnc2c1OC` [TCMDC-138034]: the “% Inhibition” value is on record as 13.25%.

Consider `Cc1cc(-c2ccc(CNCCc3cccs3)cc2)ccc1S(=O)(=O)NCc1ccccc1` [TCMDC-132473], for which the “% Inhibition” value was found to be 18.33%.

Consider `O=C(Cc1ccc(-n2cnnn2)cc1)N(Cc1cncn1Cc1cccc(C(F)(F)F)c1)CC1CC1` [TCMDC-132461], for which the “% Inhibition” value was 5.053%.

Take `CCn1cc2c3c(cc(C(=O)N[C@@H](Cc4ccccc4)[C@H](O)CNC4CCOCC4)cc31)N(C)S(=O)(=O)CC2` [TCMDC-135785]: the “% Inhibition” value was determined as -5.565%.

With `O=C(O)C(F)(F)F.c1ccc2[nH]c(-c3ccc(-c4ccc(CN5CCN(c6ccncc6)CC5)cc4)cc3)nc2c1` [TCMDC-133830], the “% Inhibition” value turned out to be 15.5%.

Take `Cc1cc(C(=O)NCc2ccc(-c3c(C)noc3C)cc2)n(-c2ccccc2)n1` [TCMDC-133780]: the “% Inhibition” value turned out to be 16.41%.

As for `C[C@@H](CC1CCCCC1)OC(=O)N[C@H]1CCN(C#N)C1` [TCMDC-138496], the “% Inhibition” value was 45.07%.

Take `O=C(/C=C/c1ccc(Cl)c(Cl)c1)NC1CCC(CN2CCC(c3cc4ccccc4[nH]3)CC2)CC1` (centres unmarked) [TCMDC-140236]: the “% Inhibition” value is listed as 9.147%.

Regarding `NCCc1cccc(-c2cnc3[nH]cc(-c4ccc(C(=O)O)cc4)c3c2)c1.O=C(O)C(F)(F)F` [TCMDC-136363], the “% Inhibition” value is given as -2.826%.

Take `Cc1ccc(Nc2nccc(NCC(O)c3cccc(C)c3)n2)cc1` (centres unmarked) [TCMDC-136569]: the “% Inhibition” value was found to be -32.98%.

Turning to `CCCCCCCN(Cc1ccc(OC(C)(C)C(=O)OCC)cc1)C(=O)Cc1ccc(F)cc1F` [TCMDC-131920], the “% Inhibition” value is 13.51%.

With `COC(=O)c1cccc(CNCc2ccc(-c3ccc(-c4nc5cc(C(F)(F)F)ccc5[nH]4)s3)cc2)c1.O=C(O)C(F)(F)F` [TCMDC-132958], the “% Inhibition” value is recorded as -50.86%.

Turning to `Cc1c(C(=O)C2CC2CN2CCC(N3CCCC3)CC2)sc2ccccc12` (centres unmarked) [TCMDC-132577], the “% Inhibition” value was determined as 31.52%.

`Cc1c(Cn2ncc(N3CC(C)NC(C)C3)c(Cl)c2=O)cccc1NC(=O)Nc1ccc(-c2ccccc2)cc1` (stereo not drawn) [TCMDC-141936]: the “% Inhibition” value is on record as -6.259%.

`Cc1ccc(C(=O)Nc2ccc(OC3CCN(CCC(C)C)C3)c(Cl)c2)cc1` (centres unmarked) [TCMDC-133983]: the “% Inhibition” value is recorded as 31.29%.

In the case of `O=C(Nc1ccc(CN2CCOCC2)cc1)c1ccc(-c2cc(Cl)ccc2Cl)o1` [TCMDC-125390], the “% Inhibition” value was -41.52%.

With `COc1cc(-c2nnc(SCC(=O)Nc3cc(C)on3)n2C)cc(OC)c1O` [TCMDC-123652], the “% Inhibition” value amounted to -77.31%.

Take `Cc1cccc2nc(-c3ccc(-c4ccc(CN5CCC(C(N)=O)CC5)cc4)cc3)[nH]c12.O=C(O)C(F)(F)F` [TCMDC-132688]: the “% Inhibition” value is 10.12%.

Regarding `CC(C)CNC(=O)c1cncc(-c2ccc(CN3CCC(N4CCCC4)CC3)cc2)c1` [TCMDC-134236], the “% Inhibition” value was 32.19%.

As for `COc1cc2nc(N3CCC(CNC(=O)c4ccc(-c5ccccc5)cc4)CC3)nc(N)c2cc1OC` [TCMDC-137787], the “% Inhibition” value is -6.004%.

In the case of `COc1coc(C(=O)NC2CCN(CC3(c4ccc(Cl)cc4)CCC3)CC2)c1OC` [TCMDC-124835], the “% Inhibition” value came out at 70.44%.

Take `Cc1nc2ccc(S(=O)(=O)Nc3ccc(C(=O)N[C@@H](CCC(=O)O)C(=O)O)cc3)cc2c(=O)[nH]1` [TCMDC-137978]: the “% Inhibition” value was -10.92%.

Turning to `Cc1c(C(=O)N2CCc3cc4nccc(N5CCN6CCC[C@H]6C5)c4cc32)cnn1-c1ccc(C#N)cc1` [TCMDC-141315], the “% Inhibition” value was determined as 14.04%.

`CCOc1c(CCNCCCCNCCc2ccc3ccccc3c2OCC)ccc2ccccc12` [TCMDC-137759]: the “% Inhibition” value is recorded as 109.7%.

As to `Cc1[nH]c(C)c(-c2ccc(C(=O)c3ccccc3)cc2)c(=O)c1Br` [TCMDC-137419], the “% Inhibition” value is 74.6%.

Consider `CCc1cc([C@H]2O[C@@H](n3cnc4c(NCC(c5ccccc5)c5ccccc5)nc(NCCNc5ccccn5)nc43)[C@H](O)[C@@H]2O)on1` [TCMDC-138085], for which the “% Inhibition” value stood at 3.442%.

Regarding `CCOc1ccc(C(=O)Nc2nonc2-c2ccc(OC)c(OC)c2)cc1` [TCMDC-125402], the “% Inhibition” value is recorded as 33.5%.

`O=C(NCCc1ccccc1)N(Cc1cccc(-c2ccc(CNC3CCCC3)cc2)c1)C1CCN(Cc2ccccc2)CC1` [TCMDC-140618]: the “% Inhibition” value is 99.39%.

As for `O=C(C=Cc1ccc(Cl)c(Cl)c1)NC1CCN(CCc2ccccc2)CC1` [TCMDC-134274], the “% Inhibition” value is on record as 3.334%.

As for `CCSc1ccccc1COc1c(C)nc(N)nc1N` [TCMDC-131359], the “% Inhibition” value is reported as 18.44%.

`CCc1sc(-c2ccc(C(C)(C)C)cc2)nc1C(=O)NCCCN1CCCC1=O` [TCMDC-133692]: the “% Inhibition” value came to 75.07%.
